The panel holds about 83,000 compounds, 20% with a hit somewhere; the sample as a whole holds those more often.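 How to read the values: 0–100, growth inhibition (40 = 60% inhibited); 0, no net growth; -100 to 0, cell death (-40 = 40% of starting cells died; -100 = all dead).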 Activity calls are given as the source filed them. The calls were made as follows: active = growth percent below 10; inactive = the rest.

The source of these data is PubChem BioAssay (NCI).

In one assay the test system is CAKI-1 renal. The experiment in a line: NCI-60 one-dose screen, 48 h (100 = growth as untreated, 0 = no growth, -100 = all killed). The conditions noted are these: 10 µM unless noted.
Regarding `COc1ccccc1-c1nc2ccc3[nH]ncc3c2c2c1CCCC2`, the growth was 21.8% (inactive).

For the compound `O=c1ccc2nc(-c3ccccc3)nn(-c3ccccn3)c-2c1`, the growth was 77.4% (inactive).

With `Nc1ncc(-c2ccc3ncnc(N4CCc5cc(F)c(Cl)cc54)c3c2)cc1C=O`, the growth is -0.981% (active).

Turning to `C#Cc1ccc(NC(=O)Cc2ccc(/C=C/C(=O)c3nccn3C)cc2)cc1`, the growth is 47.7% (inactive).

As for `CCCCN(CCC#N)C(N)=O`, the growth is 82.7% (inactive).

`COc1ccc(-c2cn(Cc3ccc4c(Br)cc(Br)c(O)c4n3)nn2)cc1`: the growth is 61.6% (inactive).

In the case of `CCc1ccc(Cc2cnc(NC(=O)c3cc(C)oc3C)s2)cc1`, the growth was 22.2% (inactive).

As to `COc1cc(/C=C/c2cc(/C=C/c3ccc(O)c(OC)c3)n(C(=O)Nc3ccc(C)cc3C)n2)ccc1O`, the growth was -36.6% (active).

For `Clc1nc(N2CCC[N+]3(CC2)CC[N+]2(CCCNCC2)CC3)nc(N2CCC[N+]3(CC2)CC[N+]2(CCCNCC2)CC3)n1` (stereo not drawn), the growth is 65.1% (inactive).

On to `O=S(=O)(Nc1ccc(Br)cc1)c1ccc(-c2cnc(C3CC3)o2)cc1`, for which the growth is 40.6% (inactive).

On to `O=C1N/C(=N/N=C(c2ccccc2)c2ccccc2)S/C1=C\c1ccc(Br)cc1`, for which the growth was 77.2% (inactive).

For the compound `COc1cc(OCc2cccc(-c3ccc4c(c3)OCCO4)c2C)cc(OC)c1C=O`, the growth is 25.9% (inactive).

On to `COC(=O)c1c(C)nc(C)c2c1C(=O)C(Br)=C(NCCCCO)C2=O`, for which the growth is 70.5% (inactive).

As to `COc1ccc(CNc2c3ccccc3nc3ccccc23)cc1OC`, the growth was 10.5% (inactive).

On to `COc1cc(/C=C/C(=O)c2ccc(-n3cc(CN4CCN(c5cc6c(cc5F)c(=O)c(C(=O)O)cn6C5CC5)CC4)nn3)cc2)cc(OC)c1OC`, for which the growth is 68.7% (inactive).

In the case of `CCCCCC(C)(O)C(C(=O)O)c1ccccc1` (stereo not drawn), the growth is 100% (inactive).

As for `C[C@@H]1N=C(c2ccc(Cl)cc2Cl)Nc2nc3ccccn3c2C1=O`, the growth was 47.2% (inactive).

For the compound `O=C(Nc1ccccc1)Nc1ccccc1CNc1nc(Nc2ccc(OCCN3CCCC3)cc2)ncc1Cl`, the growth is 62.7% (inactive).

`COc1ccc(S(=O)(=O)N(C)c2oc(-c3ccc(Cl)cc3)nc2C#N)cc1`: the growth was 75.6% (inactive).

For the compound `COc1cccc(C(=O)Nc2cccc(NC(=O)c3ccccn3)c2)c1`, the growth was 99.1% (inactive).

As for `CS(=O)(=O)c1ccc(/C(=N/NC(N)=S)c2ccc(F)cc2)cc1`, the growth was 94.7% (inactive).

Consider `CSc1nc(N)c2c(n1)NC(c1ccccc1)C1CCc3ccccc3C1=N2` (stereo not drawn), for which the growth was 48.2% (inactive).

Consider `COc1cccc(CNc2nnc(C)c(C)n2)c1O`, for which the growth is 100% (inactive).

For `COc1ccc(NC(=O)CSc2oc(-c3ccccc3)nc2S(=O)(=O)c2ccc(Cl)cc2)c(OC)c1`, the growth was 86.1% (inactive).

`O=C(c1ccc(F)cc1)C1CCN(CCn2c(=O)[nH]c3ccccc3c2=O)CC1`: the growth is 84.2% (inactive).

Take `CC(=O)OCC(=O)O[C@@H]1C[C@]2(C(C)C)O[C@@]1(C)[C@@H]1CC[C@@H](C)[C@H]1[C@@H]2OC(=O)/C=C/c1ccccc1`: the growth is -2.07% (active).

Take `O=C(Nc1ncc(Cc2ccccc2)s1)c1cc(-c2ccccc2)nc2ccccc12`: the growth is 93.7% (inactive).

In the case of `O=c1cc(-c2nccc3c2[nH]c2ccccc23)c2cc(Cl)ccc2o1`, the growth was 54.6% (inactive).

As to `O=C(CN1C(=O)NC2NC(=O)NC21)N/N=C/c1cccc([N+](=O)[O-])c1` (stereo not drawn), the growth was 85.8% (inactive).

Regarding `CCCCCCCCCCCCCC[n+]1ccc2c(C)c3c(c(C)c2c1)c1cc(O)ccc1n3CC`, the growth is 31.4% (inactive).

Take `C=C(C)[C@@H]1CCC[C@]2(C(=O)OC)CC[C@]3(C)[C@@H](CC[C@@H]4[C@@]5(C)CCCNC(C)(C)[C@@H]5CC[C@]43C)[C@@H]12`: the growth was 73.3% (inactive).

In the case of `COc1cc2c(cc1-c1c(C)noc1C)ncc1nc(C3CCOCC3)n(C3CCC(OC(F)F)CC3)c12` (stereo not drawn), the growth is 42.6% (inactive).

With `O=C1CCC(C(=O)N/N=C/c2ccc([N+](=O)[O-])cc2)N1` (stereo not drawn), the growth is 93% (inactive).

With `COc1cc(C(=O)/C=C/c2c(-c3cccs3)nc3sc(C)cn23)cc(OC)c1OC`, the growth is -12.7% (active).

As to `O=C(NS(=O)(=O)c1ccccc1)n1cc(-c2ccncc2)c(-c2cc(O)cc(Cl)c2)n1`, the growth was 94.2% (inactive).

Regarding `COC(CCP(=O)(c1ccccc1)c1ccccc1)(C(=O)c1ccccc1)c1ccccc1` (stereo not drawn), the growth was 87.1% (inactive).

On to `Cn1nc(-c2ccc(Cl)cc2)nc2c(=O)n(C)c(=O)nc1-2`, for which the growth was 6.17% (active).

With `CC1(C)CCC[C@]23C(=O)O[C@](O)(C(=O)C4=C[C@@](C)(/C=C/CCCc5ccc6ccc7cccc8ccc5c6c78)CC[C@@]42O)[C@@H]13`, the growth was -98.5% (active).

`COc1ccc(C2=C/C(=C\c3ccccc3O)C(=O)N2Cc2ccccc2)cc1`: the growth was 93.2% (inactive).

In the next assay the test system is A498 renal. The description is as above. The conditions noted are these: 10 µM unless noted.
Consider `COc1ccccc1-c1nc2ccc3[nH]ncc3c2c2c1CCCC2`, for which the growth is 6.87% (active).

Turning to `O=c1ccc2nc(-c3ccccc3)nn(-c3ccccn3)c-2c1`, the growth is 88.2% (inactive).

In the case of `Nc1ncc(-c2ccc3ncnc(N4CCc5cc(F)c(Cl)cc54)c3c2)cc1C=O`, the growth is -62.8% (active).

On to `C#Cc1ccc(NC(=O)Cc2ccc(/C=C/C(=O)c3nccn3C)cc2)cc1`, for which the growth was 105% (inactive).

Turning to `CCCCN(CCC#N)C(N)=O`, the growth was 89.6% (inactive).

Turning to `COc1ccc(-c2cn(Cc3ccc4c(Br)cc(Br)c(O)c4n3)nn2)cc1`, the growth was 99.6% (inactive).

`CCc1ccc(Cc2cnc(NC(=O)c3cc(C)oc3C)s2)cc1`: the growth is 8.18% (active).

In the case of `COc1cc(/C=C/c2cc(/C=C/c3ccc(O)c(OC)c3)n(C(=O)Nc3ccc(C)cc3C)n2)ccc1O`, the growth was -14.7% (active).

Take `Clc1nc(N2CCC[N+]3(CC2)CC[N+]2(CCCNCC2)CC3)nc(N2CCC[N+]3(CC2)CC[N+]2(CCCNCC2)CC3)n1` (stereo not drawn): the growth was 114% (inactive).

Regarding `O=S(=O)(Nc1ccc(Br)cc1)c1ccc(-c2cnc(C3CC3)o2)cc1`, the growth is -6.87% (active).

Take `O=C1N/C(=N/N=C(c2ccccc2)c2ccccc2)S/C1=C\c1ccc(Br)cc1`: the growth was 89.2% (inactive).

Turning to `COc1cc(OCc2cccc(-c3ccc4c(c3)OCCO4)c2C)cc(OC)c1C=O`, the growth is -10.4% (active).

With `COC(=O)c1c(C)nc(C)c2c1C(=O)C(Br)=C(NCCCCO)C2=O`, the growth was 115% (inactive).

Regarding `COc1ccc(CNc2c3ccccc3nc3ccccc23)cc1OC`, the growth was -12.1% (active).

Turning to `COc1cc(/C=C/C(=O)c2ccc(-n3cc(CN4CCN(c5cc6c(cc5F)c(=O)c(C(=O)O)cn6C5CC5)CC4)nn3)cc2)cc(OC)c1OC`, the growth was 34.9% (inactive).

Take `CCCCCC(C)(O)C(C(=O)O)c1ccccc1` (stereo not drawn): the growth is 90.3% (inactive).

`C[C@@H]1N=C(c2ccc(Cl)cc2Cl)Nc2nc3ccccn3c2C1=O`: the growth is 60.7% (inactive).

For `O=C(Nc1ccccc1)Nc1ccccc1CNc1nc(Nc2ccc(OCCN3CCCC3)cc2)ncc1Cl`, the growth was 31.5% (inactive).

On to `COc1ccc(S(=O)(=O)N(C)c2oc(-c3ccc(Cl)cc3)nc2C#N)cc1`, for which the growth is 63.8% (inactive).

Consider `COc1cccc(C(=O)Nc2cccc(NC(=O)c3ccccn3)c2)c1`, for which the growth is 93% (inactive).

Consider `CS(=O)(=O)c1ccc(/C(=N/NC(N)=S)c2ccc(F)cc2)cc1`, for which the growth is 82.2% (inactive).

As for `CSc1nc(N)c2c(n1)NC(c1ccccc1)C1CCc3ccccc3C1=N2` (stereo not drawn), the growth was 42.7% (inactive).

Turning to `COc1cccc(CNc2nnc(C)c(C)n2)c1O`, the growth is 95.3% (inactive).

Take `COc1ccc(NC(=O)CSc2oc(-c3ccccc3)nc2S(=O)(=O)c2ccc(Cl)cc2)c(OC)c1`: the growth is 49.9% (inactive).

Turning to `O=C(c1ccc(F)cc1)C1CCN(CCn2c(=O)[nH]c3ccccc3c2=O)CC1`, the growth was 118% (inactive).

`CC(=O)OCC(=O)O[C@@H]1C[C@]2(C(C)C)O[C@@]1(C)[C@@H]1CC[C@@H](C)[C@H]1[C@@H]2OC(=O)/C=C/c1ccccc1`: the growth was -92.5% (active).

Turning to `O=C(Nc1ncc(Cc2ccccc2)s1)c1cc(-c2ccccc2)nc2ccccc12`, the growth is 103% (inactive).

On to `O=c1cc(-c2nccc3c2[nH]c2ccccc23)c2cc(Cl)ccc2o1`, for which the growth was 31.8% (inactive).

On to `O=C(CN1C(=O)NC2NC(=O)NC21)N/N=C/c1cccc([N+](=O)[O-])c1` (stereo not drawn), for which the growth is 95.8% (inactive).

Consider `CCCCCCCCCCCCCC[n+]1ccc2c(C)c3c(c(C)c2c1)c1cc(O)ccc1n3CC`, for which the growth is -19.8% (active).

As to `C=C(C)[C@@H]1CCC[C@]2(C(=O)OC)CC[C@]3(C)[C@@H](CC[C@@H]4[C@@]5(C)CCCNC(C)(C)[C@@H]5CC[C@]43C)[C@@H]12`, the growth was 106% (inactive).

`COc1cc2c(cc1-c1c(C)noc1C)ncc1nc(C3CCOCC3)n(C3CCC(OC(F)F)CC3)c12` (stereo not drawn): the growth is 41.7% (inactive).

Consider `O=C1CCC(C(=O)N/N=C/c2ccc([N+](=O)[O-])cc2)N1` (stereo not drawn), for which the growth is 106% (inactive).

Regarding `COc1cc(C(=O)/C=C/c2c(-c3cccs3)nc3sc(C)cn23)cc(OC)c1OC`, the growth is -15.7% (active).

For the compound `O=C(NS(=O)(=O)c1ccccc1)n1cc(-c2ccncc2)c(-c2cc(O)cc(Cl)c2)n1`, the growth was 103% (inactive).

In the case of `COC(CCP(=O)(c1ccccc1)c1ccccc1)(C(=O)c1ccccc1)c1ccccc1` (stereo not drawn), the growth was 83.4% (inactive).

Turning to `Cn1nc(-c2ccc(Cl)cc2)nc2c(=O)n(C)c(=O)nc1-2`, the growth is -94.8% (active).

As for `CC1(C)CCC[C@]23C(=O)O[C@](O)(C(=O)C4=C[C@@](C)(/C=C/CCCc5ccc6ccc7cccc8ccc5c6c78)CC[C@@]42O)[C@@H]13`, the growth is -87.9% (active).

As for `COc1ccc(C2=C/C(=C\c3ccccc3O)C(=O)N2Cc2ccccc2)cc1`, the growth is 98.3% (inactive).
